Drawing on PubChem BioAssay, this text covers outcome and inhibition for 15 compounds.

Test [1] relates to TRPC4 beta (transient receptor potential cation channel C4), mouse. Briefly: TRPC4 cation channel opening, retest – cell-based, Fluo4 calcium, HEK293 TRPC4beta/mu-opioid, duplicates, 10 µM, confirmation (AID 2426;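 active means fluorescence ratio normalized to control raised more than 50% in primary screen plus both repeat runs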). Conditions: Fluo4 calcium fluorescence, at 10 µM; active compounds read high.
Test [2] relates to transient receptor potential cation channel C4 beta (TRPC4), mouse. Briefly: TRPC4 cation channel opening, second retest – cell-based, second round, Fluo4, HEK293 TRPC4beta/mu-opioid, 1 µM, confirmation (AID 2461;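 active means primary screen active and over 50% activation in each of two duplicate runs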). Conditions: Fluo4 calcium fluorescence, at 1 µM; active compounds read high.
Test [3] concerns TRPC4 (transient receptor potential cation channel C4 beta), mouse. Briefly: potentiation of DAMGO EC20 TRPC4 response – cell-based, second round, Fluo-4, HEK293 TRPC4beta/mu-opioid, 1 µM, confirmation (AID 2554;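 active means primary screen hit whose fluorescence ratio, in both repeats, exceeds the weak agonist control mean by 3 SD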). Conditions: DAMGO EC20, Fluo-4 calcium flux, at 1 µM; active compounds read high.
Test [4] deals with TRPC4 beta (transient receptor potential cation channel C4), mouse. The test can be described thus: potentiation of DAMGO EC20 TRPC4 response – cell-based, Fluo-4, HEK293 TRPC4beta/mu-opioid, confirmation (AID 2555;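 active means primary screen hit whose calcium fluorescence ratio, in both repeats, exceeds the weak agonist control mean by 3 SD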). Conditions: DAMGO EC20, Fluo-4 calcium flux, at 10 µM; active compounds read high.
Test [5] deals with Short transient receptor potential channel 4 (Mus musculus) (UniProt Q9QUQ5). Briefly: blockers of DAMGO-evoked TRPC4 calcium flux – cell-based, Fluo4, HEK293 TRPC4beta/mu-opioid, confirmation (AID 2636;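 active means calcium signal cut by more than 3 SD below the full-agonist control yet still positive, in both repeats and the earlier primary screen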). Conditions: at 10 µM; active compounds read high.
Chain of Short transient receptor potential channel 4 (Mus musculus) (Q9QUQ5 whole entry, looked up): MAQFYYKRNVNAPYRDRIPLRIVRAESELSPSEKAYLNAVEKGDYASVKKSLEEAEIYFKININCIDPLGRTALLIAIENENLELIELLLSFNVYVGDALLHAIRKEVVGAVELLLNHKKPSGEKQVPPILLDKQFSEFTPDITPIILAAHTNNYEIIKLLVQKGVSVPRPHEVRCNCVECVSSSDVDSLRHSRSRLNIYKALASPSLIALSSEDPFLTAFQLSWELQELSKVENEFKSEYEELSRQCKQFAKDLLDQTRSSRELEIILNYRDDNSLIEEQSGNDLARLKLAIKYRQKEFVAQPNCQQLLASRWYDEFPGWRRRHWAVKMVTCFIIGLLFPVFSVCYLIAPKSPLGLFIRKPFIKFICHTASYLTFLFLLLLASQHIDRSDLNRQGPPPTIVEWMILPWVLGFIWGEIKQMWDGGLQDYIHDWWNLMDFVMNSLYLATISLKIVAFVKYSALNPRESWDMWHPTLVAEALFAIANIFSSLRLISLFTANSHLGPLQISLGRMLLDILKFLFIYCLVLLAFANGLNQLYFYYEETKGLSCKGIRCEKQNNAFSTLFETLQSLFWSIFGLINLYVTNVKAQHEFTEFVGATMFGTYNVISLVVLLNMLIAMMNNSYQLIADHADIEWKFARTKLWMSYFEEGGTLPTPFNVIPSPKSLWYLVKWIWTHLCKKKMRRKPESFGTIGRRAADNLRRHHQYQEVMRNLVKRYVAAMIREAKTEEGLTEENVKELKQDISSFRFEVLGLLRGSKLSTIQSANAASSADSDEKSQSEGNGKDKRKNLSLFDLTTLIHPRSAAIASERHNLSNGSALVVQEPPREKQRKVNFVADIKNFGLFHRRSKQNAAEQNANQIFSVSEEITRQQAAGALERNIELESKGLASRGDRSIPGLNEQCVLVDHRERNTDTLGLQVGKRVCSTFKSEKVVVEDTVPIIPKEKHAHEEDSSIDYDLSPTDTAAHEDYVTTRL
Test [6] shares this target. The test can be described thus: blockers of DAMGO-evoked TRPC4 calcium flux – cell-based, second round, Fluo4, HEK293 TRPC4beta/mu-opioid, 1 µM, confirmation (AID 2637;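 active means calcium signal ratio cut to more than 3 SD under the fully stimulated control mean yet still positive, in both repeats and the primary screen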;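 on inhibition: percent of integrated ratio relative to wells lacking test compound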). Conditions: at 1 µM; active compounds read high.
Test [7] shares this target. The test can be described thus: calcium entry via TRPC4 opening agents – cell-based, HEK293 TRPC4/mu-opioid, Fluo-4 calcium, dose response (AID 434937;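 active means primary screen activator hit with a dose response curve and TRPC4 channel activation at any tested dose; inactive means no activation, no dose response, or not a primary hit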).
Test [8] has the same target. Briefly: potentiation of DAMGO-evoked TRPC4 calcium signal – cell-based, HEK293 TRPC4/mu-opioid, Fluo-4 calcium, EC20 DAMGO, dose response (AID 434941).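 Further: calcium entry triggered by an EC20 dose of DAMGO at the co-expressed mu-opioid receptor.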
Test [9] deals with Short transient receptor potential channel 6 (Mus musculus) (UniProt Q61143). Briefly: TRPC6 blockade by TRPC4 inhibitor hits – cell-based, HEK293, membrane potential dye, duplicate, selectivity assay for TRPC4 inhibitor project, confirmation (AID 434948;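 active means active in primary screen and both duplicates, each dropping signal beyond three positive-control SD with fluorescence still positive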). Conditions: HEK293 TRPC6, membrane potential dye fluorescence, at 10 µM, stimulated with maximal-effect acetylcholine; active compounds read high.
Chain of Short transient receptor potential channel 6 (Mus musculus) (Q61143 whole entry, looked up): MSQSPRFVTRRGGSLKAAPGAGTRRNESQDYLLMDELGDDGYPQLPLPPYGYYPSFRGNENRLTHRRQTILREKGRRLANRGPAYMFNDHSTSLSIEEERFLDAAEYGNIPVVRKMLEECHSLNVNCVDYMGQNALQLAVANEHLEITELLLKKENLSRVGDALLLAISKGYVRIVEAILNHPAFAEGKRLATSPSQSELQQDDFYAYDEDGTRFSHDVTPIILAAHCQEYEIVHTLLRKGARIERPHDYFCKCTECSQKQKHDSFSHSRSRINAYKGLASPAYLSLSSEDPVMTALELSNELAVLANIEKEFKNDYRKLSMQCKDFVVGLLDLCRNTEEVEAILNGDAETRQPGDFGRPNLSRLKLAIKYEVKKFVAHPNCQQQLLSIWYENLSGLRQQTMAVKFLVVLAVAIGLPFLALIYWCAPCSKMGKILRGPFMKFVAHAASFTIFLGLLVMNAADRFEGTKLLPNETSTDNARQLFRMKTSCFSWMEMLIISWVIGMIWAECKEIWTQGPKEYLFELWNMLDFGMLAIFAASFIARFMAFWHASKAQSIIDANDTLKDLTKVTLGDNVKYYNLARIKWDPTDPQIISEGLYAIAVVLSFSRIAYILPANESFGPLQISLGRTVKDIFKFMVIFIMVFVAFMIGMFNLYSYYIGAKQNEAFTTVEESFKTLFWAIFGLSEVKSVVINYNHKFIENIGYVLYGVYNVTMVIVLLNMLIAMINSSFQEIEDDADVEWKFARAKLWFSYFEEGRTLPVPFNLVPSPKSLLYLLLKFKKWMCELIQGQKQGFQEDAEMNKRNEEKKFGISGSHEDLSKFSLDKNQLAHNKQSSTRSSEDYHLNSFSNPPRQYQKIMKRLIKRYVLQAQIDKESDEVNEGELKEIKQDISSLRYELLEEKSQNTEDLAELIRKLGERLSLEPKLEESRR

For test [10] the target is unchanged. Briefly: TRPC6 opening by TRPC4 activator hits – cell-based, HEK293, membrane potential dye, duplicate, selectivity assay for TRPC4 activator project, confirmation (AID 434950;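 active means membrane potential signal rise above negative control mean plus 3 SD in both duplicates, also active in the earlier TRPC4 screen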). Conditions: HEK293 TRPC6, membrane potential fluorescence, at 10 µM; activation: active compounds read high; outcome: activation.
The target is the same in test [11]. Briefly: positive modulators of mouse TRPC6 channel – HEK293 cells, membrane potential dye, duplicate, selectivity assay for TRPC4 potentiator project, confirmation (AID 434952;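 active means compound raising the membrane signal above positive-control mean plus 3 SD in both repeats, and a primary screen hit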). Conditions: HEK293 TRPC6, membrane potential dye fluorescence, at 10 µM, maximal acetylcholine added after compound; active compounds read high.
In test [12] the target is Short transient receptor potential channel 4 (Mus musculus) (UniProt Q9QUQ5). Briefly: calcium flux activators in TRPC4/5HT1a cells, counter-screen for TRPC4 activator project, cell-based, second counter screen, HEK293 TRPC4/5HT1a, Fluo-4 (AID 434977;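 active means calcium signal rise above buffer-control mean plus 5 SD in both duplicates, and also a hit in the primary screen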). Conditions: Fluo-4 calcium flux, at 10 µM; active compounds read high.
The nature of test [13]: serotonin-gated TRPC4 signal block – cell-based, second counter screen, HEK293 TRPC4/5HT1a, Fluo-4, counter-screen for TRPC4 inhibitor project, confirmation (AID 434978;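 active means primary screen active whose calcium signal fell more than 3 SD beyond the full-serotonin control mean in both duplicate plates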;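 on outcome: serotonin given first at submaximal then at maximal dose after compound preincubation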). Conditions: Fluo-4 calcium flux, at 10 µM, serotonin added to trigger calcium flux; active compounds read high.
In test [14] the test system is TRPC4 (mouse), co-expressed with 5HT1a in HEK293. The test can be described thus: enhancement of serotonin-evoked TRPC4 response – cell-based, second counter screen, HEK293 TRPC4/5HT1a, Fluo-4, counter-screen for TRPC4 potentiator project, confirmation (AID 434979;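 active means signal rise over 3 SD above mean of control wells given weak agonist, in both repeats and first screen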). Conditions: Fluo-4 calcium flux, at 10 µM, serotonin added at its EC20 dose; active compounds read high.
Test [15] can be described thus: nonspecific calcium rise without TRPC4 – cell-based, HEK293 mu-opioid receptor line, counter-screen for TRPC4 activator project, confirmation (AID 449723;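 active means hit in primary screen, with calcium signal over 5 SD above buffer well mean in both duplicates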;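 further: counter screen cells carry the mu-opioid receptor alone and lack TRPC4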). Conditions: HEK293 mu-opioid cells, Fluo-4 calcium fluorescence, at 10 µM; active compounds read high.
Test [16] can be described thus: nonspecific potentiation of DAMGO calcium response – cell-based, HEK293 mu-opioid receptor line, counter-screen for TRPC4 allosteric potentiator project, confirmation (AID 449724;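 active means calcium signal rise more than 3 SD above the low-dose agonist control mean, in both duplicate plates and the primary screen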;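 further: HEK293 cells carrying mu-opioid receptor only with no TRPC4 channel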). Conditions: HEK293 mu-opioid receptor cells, Fluo-4 calcium flux, at 10 µM, compound added before EC20 DAMGO stimulus; active compounds read high.

SMILES strings stand for the structures. For part of these data: Entries with a potency or affinity are not part of this list. Activity calls are given as the source filed them.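 How the source made its calls, unless noted: active means earlier screen potentiator hit that boosts the TRPC4 ion channel at some dose, with a dose response; inactive means no potentiation, no dose response, or not a prior hit.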

In the case of `COc1ccc(CN(C)C(=O)c2ccc(NC(=O)CC3SC(N4CCCC4)=NC3=O)cc2)c(OC)c1` (stereo not given), the result in test [1], in test [2], in test [3], in test [4], in test [6] and in test [7] was inactive. For the same compound, the outcome in test [8], in [9], in [10], in test [11], in test [12] and in test [13] was inactive. Also, the outcome in test [14], in [15] and in test [16] was inactive. Moreover, the inhibition in test [5] is 56% (active).

Regarding `Cc1cc(CN2CCCC(C(=O)Nc3ccc(-c4nc5ccccc5[nH]4)cc3)C2)n[nH]1` (stereo not given), the outcome in test [1], in test [2], in test [3], in [4], in test [7] and in test [8] was inactive. For the same compound, the call in test [9], in [10], in test [11], in [12], in test [14] and in test [15] was inactive. In addition, the outcome in test [16] was inactive. In addition, the inhibition in test [5] was 77% (active); in test [6], 61% (active); in test [13] it was 37.2% (active).

On to `CC1(C)CC2CC(C)(CN2CC(O)COc2ccccc2)C1` (stereo not given), for which the outcome in test [1], in test [2], in [3], in test [4], in test [6] and in test [7] was inactive. The result in test [8], in test [9], in test [10], in test [11], in test [12] and in test [13] was inactive. Further, the outcome in test [14], in test [15] and in test [16] was inactive. Also, the inhibition in test [5] was 86% (active).

In the case of `C=CCOc1ccc(Br)cc1CNC(C)(C)CO`, the outcome in test [1], in test [2], in [3], in test [4], in test [7] and in test [8] was inactive. For the same compound, the call in [9], in [10], in test [11], in test [12], in [14] and in test [15] was inactive. The result in test [16] was inactive. Also, the inhibition is 94% (active) in [5], 39% (active) in test [6] and 24.1% (active) in test [13].

In the case of `CCn1nc(C)c(CN2CCCC(CO)(Cc3cccc(Cl)c3)C2)c1C` (stereo not given), the result in test [1], in [2], in test [3], in [4], in test [7] and in [8] was inactive. In addition, the compound was called inactive in [9], in test [10], in test [11], in test [12], in [13] and in test [14]. Further, the result in test [15] and in test [16] was inactive. The inhibition in test [5] was 90% (active); in test [6], 49% (active).

On to `COc1cc(C(F)(F)F)nc2c(Br)c(C(C)(C)C)nn12`, for which the outcome in test [1], in test [2], in test [3], in [4], in test [7] and in [8] was inactive. For the same compound, the compound was classed as inactive in test [9], in test [10], in [11], in [12], in test [14] and in test [15]. In test [16], the result was inactive. The inhibition in test [5] was 92% (active); in test [6], 65% (active); in test [13], 35.3% (active).

As for `CCCNCc1cc(Br)ccc1OCC(=O)NCCc1ccccc1`, the outcome in test [1], in test [2], in test [3], in [4], in [7] and in test [8] was inactive. For the same compound, the call in [9], in test [10], in [11], in [12], in [13] and in test [14] was inactive. Besides, the result in [15] and in test [16] was inactive. In addition, the inhibition in [5] is 99% (active); in test [6] it was 52% (active).

With `CC(C)Cc1nc(N2CCOCC2)c(C#N)c2c1CCC2`, the outcome in test [1], in test [2], in test [3], in test [4], in test [7] and in [8] was inactive. For the same compound, the result in [9], in test [10], in test [11], in test [12], in [14] and in test [15] was inactive. Further, the outcome in [16] was inactive. Further, the results for the inhibition in [5], in [6] and in test [13] were 76% (active), 50% (active) and 35.1% (active), respectively.

Turning to `CC1CCN(CCOCCOc2ccccc2-c2ccccc2)CC1`, the outcome in test [1], in [2], in [3], in test [4], in test [7] and in test [8] was inactive. Also, the outcome in [9], in test [10], in test [11], in test [12], in [14] and in [15] was inactive. Also, in test [16], the result was inactive. The inhibition was 101% (active) in test [5], 57% (active) in test [6] and 28.2% (active) in test [13].

Consider `O=C(C[N+]1(CC#Cc2ccccc2)CCCCC1)c1ccc(Cl)cc1`, for which the result in [1], in test [2], in test [3], in [4], in test [6] and in test [7] was inactive. Moreover, the result in test [8], in test [9], in test [10], in [11], in test [12] and in [14] was inactive. Further, the result in test [15] and in [16] was inactive. Moreover, the inhibition in [5] is 86% (active); in [13] it was 40.2% (active).

Regarding `COc1cc2c(cc1OC)C(C)N(CCc1ccc(Cl)cc1)CC2` (stereo not given), the outcome in test [1], in test [2], in [3], in [4], in test [6] and in [7] was inactive. Moreover, the outcome in test [8], in [9], in test [10], in test [11], in [12] and in test [13] was inactive. Further, the outcome in test [14], in [15] and in [16] was inactive. Further, the inhibition in [5] was 75% (active).

Consider `COc1ccc(Nc2nc(NCC3CCCO3)c3ccccc3n2)c(OC)c1` (stereo not given), for which the result in test [1], in [2], in test [3], in test [4], in [7] and in test [8] was inactive. Also, the outcome in [10], in test [11], in test [12], in test [14], in [15] and in test [16] was inactive. For the same compound, the inhibition in test [5] was 93% (active); in test [6] it was 50% (active); in [9], 5.5% (active); in test [13], 41.4% (active).

Take `Cc1cccc(N(C(=O)c2snc(C(N)=O)c2N)C(C(=O)NCC2CCCO2)c2ccc3ncccc3c2)c1` (stereo not given): the result in [1], in [2], in [3], in test [4], in test [6] and in test [7] was inactive. Besides, the outcome in [8], in [9], in test [10], in test [11], in test [12] and in test [13] was inactive. The result in test [14], in test [15] and in test [16] was inactive. Further, the inhibition in [5] is 85% (active).

Turning to `CCOc1ccc2c(C)nc(NC3=NC(C)(C)C=C(C)N3)nc2c1`, the outcome in test [1], in test [2], in test [3], in test [4], in test [7] and in test [8] was inactive. The outcome in test [9], in test [10], in test [11], in test [12], in [13] and in test [14] was inactive. For the same compound, the outcome in test [15] and in test [16] was inactive. In addition, the inhibition in [5] is 96% (active); in test [6], 37% (active).

Consider `c1ccc(CN2CCN(Cc3c[nH]c4ccccc34)CC2)cc1`, for which the outcome in [1], in test [2], in test [3], in test [4], in test [6] and in test [7] was inactive. Moreover, the outcome in test [8], in test [9], in test [10], in [11], in [12] and in test [14] was inactive. The outcome in test [15] and in [16] was inactive. For the same compound, the results for the inhibition in [5] and in [13] were 88% (active) and 31.6% (active), respectively.
